These results are taken from ChEMBL document CHEMBL4513216, “Probing the Open Global Health Chemical Diversity Library for Multistage-Active Starting Points for Next-Generation Antimalarials” (ACS Infect Dis, 2020).

The campaign covered roughly 69,000 compounds. About 8,600 (12%) showed an effect of 50% or more. Many of the other results were omitted from the sample, so strong results are more common in it than they were.

The subject of this assay is Plasmodium berghei. Briefly: Screen against P. berghei liver stage (PbLuc), transformed with Luciferase, at 10uM. The format is functional, HepG2. The note with it: tested at 10 uM.
Take `O=C(c1cc(-n2cccn2)ccn1)N1CCOc2ncccc21`: the INHIBITION was 30.5%.
Turning to `CC1CCCN(Cc2coc(-c3cccc(F)c3)n2)C1` (configuration not stated), the INHIBITION was 18.6%.
Consider `Cc1[nH]c2ccc(CNc3cc(C#N)ccn3)cc2c1C`, for which the INHIBITION was 16.9%.
To `O=C1CN([C@@H]2CC[C@@H](NS(=O)(=O)c3ccccc3)[C@H]2O)CCN1` belongs 4.5%.
On to `Cc1nc(C2CCCCN2S(C)(=O)=O)no1` (configuration not stated), for which the INHIBITION is given as -4.87%.
On to `Cc1nn(C)cc1S(=O)(=O)N(CCc1ccccc1)Cc1ccn(C)n1`, for which the INHIBITION is listed as 26.75%.
As to `CN(C)Cc1cnn(-c2ccccc2C(=O)N(C)Cc2ccccc2)c1`, the INHIBITION was -52.6%.
`COc1cccc(NC(=O)Cn2c(=O)nc(N)c3cc(C)sc32)c1`: the INHIBITION is listed as -12.5%.
With `O=C(CN1CCCCC1=O)N1CCC2(CC1)[C@H](O)C[C@@H]2O`, the INHIBITION was 44%.
As for `COc1cc(-c2nc(CN(CCO)CCO)c(C)o2)ccc1F`, the INHIBITION was determined as 22.5%.
Consider `O=C(NC1CC1)C1(Cc2ccccc2-c2ccncc2)CCOCC1`, for which the INHIBITION is given as 76.1%.
For the molecule `c1ccc(CN2CCC3(CC2)CC(Nc2nccs2)CO3)nc1` (configuration not stated), the INHIBITION is recorded as 53.2%.
To `OC1(CNCc2noc(Cc3ccccc3)n2)CCCNC1` (configuration not stated) belongs 26%; to `O=S1(=O)CCN(CCCc2ccc(Cl)cc2)CC1`, 15%.
The result for `c1ccc(CN2CCc3ncnc(C4CC4)c3CC2)cc1` reads 0.164%; that for `CCn1ccnc1CN1CCN(Cc2ccc(C#N)cc2)CC1`, 48.1%.
Take `O=C(c1ccn(-c2ccc(F)cc2)n1)N1CCCC(n2ccnc2)C1` (configuration not stated): the INHIBITION is -17%.
Regarding `CN(Cc1ccc(F)cc1)[C@@H]1CN(S(C)(=O)=O)C[C@H]1O`, the INHIBITION came to 14.12%.
As for `Cc1ccc(NCC2(O)CCNCC2)cc1C`, the INHIBITION amounted to 23.1%.
In the case of `CSc1ncc(CNCC2(N3CCCCC3)Cc3ccccc3C2)cn1`, the INHIBITION amounted to 72.4%.
Regarding `CCS(=O)(=O)N1C[C@@H](OCc2ccccn2)[C@@H]2OCCC[C@@H]21`, the INHIBITION is listed as 16.6%.
As for `COCCc1noc(CN(C)C2CCCN(c3cccnn3)C2)n1` (configuration not stated), the INHIBITION was determined as 9.54%.
The result for `c1cnnc(NCC2CN(Cc3ccon3)CCO2)c1` (configuration not stated) reads 50.5%.
As for `CCNc1ncc(C(=O)NCc2csc(C)n2)cn1`, the INHIBITION came out at 35.4%.
As to `COc1ccc(Cl)cc1S(=O)(=O)N1C[C@H]2CC[C@@H](C1)N(C)C2=O`, the INHIBITION is on record as 48.9%.
On to `CSCc1cc(F)ccc1CNCc1cccnc1`, for which the INHIBITION is listed as 35.4%.
Take `c1cc(C2CCN(c3ncnc4c3CCNCC4)CC2)ccn1`: the INHIBITION was 33.9%.
To `Cc1cccnc1NCCNC(=O)C1CCN(Cc2ccco2)CC1` belongs 48.4%; to `Cn1cc(CN(CC2(O)CNCCOC2)C2CCCCC2)cn1` (configuration not stated), 38.5%; to `C=C(C)COc1ccccc1CN1CCC(C(=O)NCC)C1` (configuration not stated), 3.06%.
The result for `CCN(CC)C(=O)Cc1csc(C(C)C)n1` reads -4.4%.
As for `COc1cc(C(=O)N(Cc2ccco2)C2CC2)cc(OC)c1OC`, the INHIBITION came to 53.4%.
As to `Cc1ncsc1CN1C[C@@H]2COC[C@]2(CNC(=O)c2ccco2)C1`, the INHIBITION is on record as 14.8%.
For `Cn1ccc(C(=O)N2CCN(c3ccccn3)CC2)cc1=O`, the INHIBITION was 36.1%.
As to `Cc1cc2nc(C3CCCCC3)c(-c3ccnc(NCCO)n3)cn2n1`, the INHIBITION was 20.4%.
Take `CCN(CC)C(CNC(=O)c1c(C)noc1C(C)C)c1ccsc1` (configuration not stated): the INHIBITION is 33.7%.
As for `Cc1cc(CC(C)NC(=O)Cc2cc(F)ccc2C)[nH]n1` (configuration not stated), the INHIBITION is listed as 73%.
To `CC(=O)NCc1cc(-c2cccs2)n(C2CCCC2)n1` belongs 1.74%; to `CCNC(=O)CN(CC)C(=O)c1cc(-c2cccc(Cl)c2)no1`, 21.5%; to `COc1c(C2CCCN2Cc2nc(-c3ccco3)no2)c(C)nn1C` (configuration not stated), -21.8%.
The result for `COc1ccc(CNC(=O)Nc2ccc(S(=O)(=O)C(F)F)cc2)cc1` reads 66.2%; that for `CCN1Cc2c(C(=O)NCC3CC3)ncn2-c2ccccc2S1(=O)=O`, 0.139%.
As for `CC(C(=O)NN1CCOCC1)n1nc(C(F)(F)F)c(Cl)c1C1CC1` (configuration not stated), the INHIBITION is 74.1%.
The result for `Fc1cnc(N2CCOCC3(CCCN(c4cnccn4)C3)C2)nc1` (configuration not stated) reads -13.7%; that for `CCn1ncnc1C1CC(=O)NCc2nc(N)sc21` (configuration not stated), 19.7%; that for `O=C1[C@H]2CN(Cc3ccccc3)C[C@H]2CN1CCN1CCCC1`, -55.3%.
To `COc1ccc(F)cc1C(=O)N1CCn2c(nnc2C(F)(F)F)C1` belongs 6.33%; to `CC(C)c1csc(C2CCCN(C(=O)c3ccc(=O)n(C)c3)C2)n1` (configuration not stated), 52.6%; to `Cc1noc(CS(=O)(=O)CC(=O)NC(C)c2ccccc2)n1` (configuration not stated), 31.2%.
Take `OCCOc1ccc(NCc2cc(F)cc3cccnc23)cn1`: the INHIBITION was -116%.
Consider `O=C(C1CC1)N1CCCCCC1C1CCN(c2ncccn2)CC1` (configuration not stated), for which the INHIBITION was determined as 22.3%.
`OC1CCCN(Cc2ccc(F)c3cccnc23)C1` (configuration not stated): the INHIBITION was 54.4%.
